From PubChem BioAssay AID1028 (SRMLSC, 2008)
Potency and affinity values are given separately.

Target: diphosphomevalonate decarboxylase (Streptococcus pneumoniae D39) (UniProt Q9FD53)
Assay: diphosphomevalonate decarboxylase inhibitor confirmation – biochemical, cuvette format, coupled NADH fluorescence (AID 1028)
Conditions: purified DPM-DC, rate, at 50 µM, active compounds read high;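 active means enzyme inhibitor confirmed by dose series, half-maximal inhibitory concentration at most 40 µM; inactive means the rest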

inhibition, inactive:
O=C(NC1CC1)c1ccccc1-n1sc2ccccc2c1=O 8%
COc1ccc2nc(-c3cc(C)ccc3C)oc2c1 1.13%
COc1ccc2oc(-c3cccc([N+](=O)[O-])c3)nc2c1 7.59%
COc1ccc(OC)c(-c2nc3cc(OC)ccc3o2)c1 2.12%
COc1ccc2nc(-c3cc(OC)c(OC)c(OC)c3)oc2c1 3.99%
Cc1ccc(-c2nc3cc(N)ccc3o2)cc1F 16%
Cc1ccc(C)c(-c2nc3cc(N)ccc3o2)c1 0.87%
COc1ccc2nc(-c3ccc(F)cc3)oc2c1 4.34%
Cc1ccc(C)c(-c2nc3c(N)cccc3o2)c1 6.19%
O=C(c1ccccc1-n1sc2ccccc2c1=O)N1CCOCC1 13.7%
Nc1ccc2oc(-c3cccc(Cl)c3)nc2c1 8.07%
COc1ccc2nc(-c3ccc(C)cc3)oc2c1 5.23%
COc1ccccc1-c1nc2cc(N)ccc2o1 14.5%
COc1ccc2oc(-c3cccc(C)c3)nc2c1 2.37%
COc1ccc(-c2nc3cc(N)ccc3o2)cc1 13.2%
Fc1cccc(-c2nc3ccccc3o2)c1 4.51%
Clc1cccc(-c2nc3ccccc3o2)c1 1.68%
c1ccc(-c2nc3ccccc3o2)cc1 2.96%
COc1ccc2oc(-c3ccc(F)cc3)nc2c1 1.68%
COc1ccc2nc(-c3ccncc3)oc2c1 4.83%
O=C(c1ccccc1-n1sc2ccccc2c1=O)N1CCCCC1 16.1%
COc1ccccc1-c1nc2ccccc2o1 6.39%
COc1ccc(-c2nc3ccccc3o2)cc1 6.86%
Cc1ccc(C)c(-c2nc3ccccc3o2)c1 -0.27%
